In PubChem BioAssay AID651814 (National Center for Advancing Translational Sciences (NCATS), 2012):
Hit rate of the full screen: of about 2,100 compounds, about 590 (28%) were called active. Roughly 42% stayed inconclusive and do not appear here. This is one part of the list. A number with no mark means an inactive call. Calls follow the shape of the dose curve; as a rule, active = well fitted inhibition curve with a large enough effect; inconclusive = small, poorly fitted or top-dose-only effect; inactive = flat fitted curve, though single readings scatter.

Target: DNA dC->dU-editing enzyme APOBEC-3F (Homo sapiens) (UniProt Q8IUX4)
Test: qHTS for inhibitors of Vif-A3F interactions: Cherry picks; also: nearly all actives have a fitted effect of over 70% in size;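 as to max response: % of control where 0% means no effect; active compounds raise eYFP fluorescence by blocking Vif-driven A3F loss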
Settings: HeLa A3F-eYFP + Vif (tagged APOBEC3F with the HIV-1 protein that degrades it), eYFP fluorescence, 24 h
In short: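 HeLa cells stably expressing A3F-eYFP plus Vif, cultured overnight, then exposed to compounds at several concentrations for 24 h at 37 deg C. Reduced Vif-driven degradation read as rising eYFP fluorescence (488 nm ex/500-530 nm em) by laser-scanning cytometry; MG132 as positive control.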
Potency is read from the fitted curve at half-maximal effect.

Chain of DNA dC->dU-editing enzyme APOBEC-3F (Homo sapiens) (Q8IUX4 whole entry, looked up): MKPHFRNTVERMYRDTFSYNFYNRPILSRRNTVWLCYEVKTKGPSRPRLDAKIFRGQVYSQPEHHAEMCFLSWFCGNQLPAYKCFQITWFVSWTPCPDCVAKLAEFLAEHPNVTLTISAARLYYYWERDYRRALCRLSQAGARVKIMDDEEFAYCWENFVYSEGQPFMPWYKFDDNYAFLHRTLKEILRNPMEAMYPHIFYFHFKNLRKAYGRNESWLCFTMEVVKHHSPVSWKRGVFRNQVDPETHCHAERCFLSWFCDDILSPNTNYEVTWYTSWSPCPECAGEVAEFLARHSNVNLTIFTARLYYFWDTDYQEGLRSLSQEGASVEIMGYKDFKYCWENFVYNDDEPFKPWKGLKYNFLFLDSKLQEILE

| SMILES | Potency | max response [%] |
| --- | --- | --- |
| Cc1ccc(C)c2nc3sc(C(=O)N4CCOCC4)c(N)c3cc12 | 12.5 µM (active) | – |
| CN(C)c1ccc(/C=C(\C#N)c2nc3ccccc3c(=O)[nH]2)cc1 | 0.731 µM (active) | – |
| Cc1cc(N/N=C/c2ccc([N+](=O)[O-])o2)nc2ccccc12 | 16.4 µM (active) | – |
| CN1CCN(c2nc3ccccc3nc2NS(=O)(=O)c2ccc(Br)cc2)CC1 | – | -2.09 |
| O=C(NC(=S)Nc1ccc(N2CCCCC2)c(Cl)c1)c1ccc2c(c1)OCCO2 | – | -28.8 |
| Cc1ccc(NC(=O)c2ccc(NCc3ccco3)c([N+](=O)[O-])c2)cc1Cl | 16.4 µM (active) | – |
| CN(C)c1ccc(/C=C/c2ccnc3ccc(N)cc23)cc1 | 20.6 µM (active) | – |
| CC(=O)n1cc(/C=N/NC(=O)c2sc(C)nc2C)c2ccccc21 | – | -21.7 |
| CN(C)c1ccc(/C=C/c2cnnc3ccccc23)cc1 | 20.6 µM (active) | – |
| Cc1ccc2c(c1)sc(-c1ccc(N(C)C)cc1)[n+]2C | 18.4 µM (active) | – |
| Cc1nnc(SCC(=O)NCc2ccccc2F)c2nn(-c3ccc(Cl)cc3)c(C)c12 | 16.4 µM (active) | – |
| Cc1ccc(N=C2NC(=O)CC(C(=O)Nc3ccc4c(c3)OCO4)S2)cc1 (stereo not given) | – | -22.7 |
| CN1CCc2c(sc(NC(=O)CSc3ccc(F)cc3)c2-c2nc3ccccc3s2)C1 | 7.31 µM (active) | – |
| O=C1/C(=C\c2ccc(O)c(O)c2)SC(=S)N1Cc1ccccc1 | – | -22.4 |
| Cc1cc2ccccn2c1C(=O)c1ccc([N+](=O)[O-])o1 | 11.6 µM (active) | – |
| CCOC(=O)c1cc2n(c1N)-c1ccccc1C2=O | – | -16.6 |
| c1ccc2c(c1)nc(NCC1CCCO1)c1nnnn12 (stereo not given) | – | -11.8 |
| O=[N+]([O-])c1cc(-c2nc(-c3ccccc3)no2)ccc1NCc1ccco1 | 8.2 µM (active) | – |
| COc1ccc(NC(=O)C2Cc3c(-c4ccc(NC(C)=O)cc4)ccnc3O2)cn1 (stereo not given) | – | -27.7 |
| CCN(CC)c1ccc2cc(-c3nc(-c4cc(OC)c(OC)c(OC)c4)no3)c(=O)oc2c1 | 0.366 µM (active) | – |

| SMILES | Potency | max response [%] |
| --- | --- | --- |
| C#CCSc1nc(-c2cccs2)ccc1C#N | – | -28.5 |
| Cc1ccc(Cc2c(C3CCCCC3)nc3ccc(C)cn23)cc1 | – | -5.74 |
| CC(=O)/C(=C\N(C)C)Sc1ccc(Cl)cc1 | – | 1.31 |
| O=C(CSc1n[nH]c(-c2ccccn2)n1)Nc1ccc(Cl)cc1 | – | 0.972 |
| Cc1ccc(NC(=O)c2ccc(NCCCN3CCC(C)CC3)c([N+](=O)[O-])c2)cc1F | – | -24 |
| Cc1ccc(O)c(NC(=O)c2cc(-c3ccccc3O)no2)c1 | 18.4 µM (active) | – |
| Cc1sc2nc(CSCC(=O)Nc3ccccc3C#N)[nH]c(=O)c2c1C | – | -12.7 |
| COc1cc2nc(/C=C/c3ccc(N(C)C)cc3)sc2cc1SC | 20.6 µM (active) | – |
| CN(C)c1ccc(/C=C/C=C/c2ccnc3ccccc23)cc1 | 2.59 µM (active) | – |
| C=CCN=c1scc(-c2ccc(F)cc2)n1/N=C/c1ccccn1 | – | 5.22 |
| COc1ccc(-n2cc3c(-c4cccc(Br)c4)nnc(C)c3n2)cc1 | – | -1.46 |
| CCc1ccc2nc(SCC(=O)N3CC(=O)Nc4ccccc43)c(C#N)cc2c1 | 15.8 µM (active) | – |
| O=C(OC12CC3CC(CC(C3)C1)C2)c1ccc(NCc2cc(O)ccc2O)cc1 | – | -13.8 |
| COc1cc2c(cc1OC)C1=CC(=O)C(=O)N1C(C)(C)C2 | 14 µM (active) | – |
| CCS(=O)(=O)c1nn2c(N)c(/C=C3/C=CC(=O)C(OC)=C3)c(=O)nc2s1 | – | 11 |
| CN(C)c1ccc(/C=C/c2ccnc3ccccc23)cc1O | 11.6 µM (active) | – |
| CC1=C/C(=C\C=C(C#N)C#N)N(C)c2ccccc21 | 2.31 µM (active) | – |
| CCN1C(=S)SC(=O)C1=C1C=C(C)N(Cc2ccco2)C(C)=C1 | 17.7 µM (active) | – |
| COc1ccc(NC(=O)/C(C#N)=C\C=C\c2ccco2)cc1 | – | -29.2 |
| CCOc1cc(C)nc(NCc2ccccc2)n1 | – | -21.9 |

| SMILES | Potency | max response [%] |
| --- | --- | --- |
| Cc1ccc2nc(-c3ccccn3)c(NC3CCCC3)n2c1 | – | -1.86 |
| COc1cc(/C=C2\SC(=S)N(NC(=O)c3ccccc3O)C2=O)ccc1O | – | -22.7 |
| CCOC(=O)c1c(C)oc2ccc(N(C(=O)c3ccncc3)S(=O)(=O)c3ccc(Br)cc3)cc12 | – | -14.4 |
| CCc1ccc(C(=O)NC(=S)Nc2ccc(N3CCOCC3)cc2)cc1 | – | -0.0784 |
| CCCCN(CCC(=O)O)c1ccc(/C=C/c2ccnc3ccccc23)cc1 | 18.4 µM (active) | – |
| CCOC(=O)c1c(-c2ccc(OC)cc2)csc1/N=C/C1=C(O)CCCC1=O | – | -6.09 |
| O=C(N/N=C/c1ccc([N+](=O)[O-])o1)c1cn2ccc3ccccc3c2n1 | – | -11.2 |
| N#C/C(=C/c1cccs1)c1ccccn1 | 17.7 µM (active) | – |
| O=C(Cn1ncc(Cl)c(Cl)c1=O)N1CCN(S(=O)(=O)c2ccc3ccccc3c2)CC1 | – | -29 |
| COc1ccc(NC(=O)CSc2ccc3c4c(cccc24)C(=O)c2ccccc2-3)cc1 | 8.2 µM (active) | – |
| CCSC1=NSC2=NC(=O)/C(=C\c3coc4ccccc4c3=O)C(=N)N12 | 18.4 µM (active) | – |
| COc1ccc(C2=NOC(C(=O)NCc3ccc(F)cc3)C2)cc1 (stereo not given) | – | -16.1 |
| Cc1ccc(Cn2c(SCc3ccc(C(=O)NC4CCCC4)cc3)nc3ccncc32)cc1 | – | -0.957 |
| CCCOc1cc(N(CC)CC)ccc1/C=C(/C#N)c1nc2ccc(C)cc2[nH]1 | – | 0.514 |
| CCN(CC)c1ccc(C=NNc2ccc([N+](=O)[O-])cn2)cc1 | – | -25.4 |
| Cc1ccc2c(/C=C/c3ccc(N(C)C)cc3)ccnc2c1 | 18.4 µM (active) | – |
| C[n+]1ccc(/C=C/c2cc[n+](C)c3ccccc23)c2ccccc21 | 11.6 µM (active) | – |
| Cc1ccc2nc(/C(C#N)=C/c3ccc(-c4ccccc4C(=O)O)o3)[nH]c2c1 | – | -7.06 |
| COc1ccc(C(=O)N/N=C/c2cc(Br)ccc2O)cc1OC | – | -1.32 |
| Cc1ccccc1C1CC(c2cccs2)=NN1S(C)(=O)=O (stereo not given) | – | -5.18 |
